Measurements taken from PubChem BioAssay AID720690 (Broad Institute, 2013).
Measured potencies and affinities stand elsewhere. Activity calls are given as the source filed them.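 How the source made its calls: active means every repeat run showing a signal drop whose fitted half-maximal concentration is at most twice the top tested concentration; inconclusive means repeat runs disagree, or flat partial drop, or poor fit; inactive means the rest.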

Assay: general mammalian cell viability loss – activator set, cherry-pick, cytotoxicity control for miR-122 modulator project, dose response (AID 720690)
Conditions: HEK293T viability, CellTiter-Glo luminescence, 48 h; series mostly up to 26 µM

SMILES | outcome
COc1ccc(-c2c(C(C)=O)c(C)nc3sc4c(c23)NC(c2ccccc2)NC4=O)cc1 (stereo not given) | inactive
C/C=C/c1ccc([C@H]2[C@@H](CO)N(C(=O)CC)[C@H]2CNC(=O)CC)cc1 | inactive
CCCC(=O)Nc1ccc2c(c1)C(=O)N(C)[C@@H]1CC[C@H](CC(=O)NCCN3CCCCC3)O[C@H]1CO2 | inactive
CCCNC(=O)Nc1ccc2c(c1)OC[C@@H](C)N(CCC)C[C@H](C)[C@H](OC)CN(C)C2=O | inactive
c1ccc(CCNc2nnnn2-c2ccccc2)cc1 | inactive
CN1C(=O)c2cc(NC(=O)Cc3ccccc3)ccc2OC[C@@H]2O[C@@H](CC(=O)O)CC[C@H]21 | inactive
CNC(=O)C[C@@H]1CC[C@H]2[C@H](COc3ccc(NC(=O)c4cccc(OC)c4)cc3C(=O)N2C)O1 | inactive
CN1C(=O)c2cc(NS(=O)(=O)c3cccc(F)c3)ccc2OC[C@@H]2O[C@@H](CC(=O)O)CC[C@@H]21 | inactive
COc1ccc(S(=O)(=O)N(C)C[C@@H]2Oc3ncc(/C=C/c4ccccc4)cc3C(=O)N([C@@H](C)CO)C[C@@H]2C)cc1 | inactive
Cc1cc(C(=O)Nc2ccc3c(c2)C(=O)N(C)[C@H]2CC[C@@H](CC(=O)N[C@@H](C)c4ccccc4)O[C@H]2CO3)no1 | inactive
COCC(=O)N1[C@@H](CO)[C@@H]2c3ccccc3N(C(=O)C3CC3)C[C@@H]21 | inactive
CCNC(=O)C[C@H]1CC[C@@H]2[C@H](COc3ccc(NC(=O)Nc4cccc(OC)c4)cc3C(=O)N2C)O1 | inactive
COCC(=O)N(C[C@H]1[C@H](c2ccccc2)[C@@H](CO)N1C(=O)NC(C)C)C(C)C | inactive
COCCN(C[C@H]1[C@H](c2ccccc2)[C@@H](CO)N1C(=O)C1CCC1)C(C)=O | inactive
O=C(CSc1nc2ccccc2s1)N1CCOCC1 | inactive
Cc1nnc(NC(=O)CSc2nc(C(C)C)nc3sc(C)c(C)c23)s1 | inactive
CC(=O)Nc1ccc2c(c1)C(=O)N(C)[C@H]1CC[C@H](CC(=O)NC3CCCCC3)O[C@@H]1CO2 | inactive
CCN(C[C@H]1[C@H](c2ccccc2)[C@@H](CO)N1S(C)(=O)=O)C(=O)C1CC1 | inactive
CN1C(=O)c2cc(NC(=O)c3cccc(F)c3)ccc2OC[C@H]2O[C@H](CC(=O)N3CCc4ccccc4C3)CC[C@H]21 | inactive
CN(C)C(=O)C[C@@H]1CC[C@@H]2[C@@H](COc3ccc(NC(=O)C4CC4)cc3C(=O)N2C)O1 | inactive

SMILES | outcome
CC(C)OCCCNC(=O)c1ccncc1 | inactive
CN1C(=O)c2cc(NC(=O)c3cccc(F)c3)ccc2OC[C@@H]2O[C@@H](CC(=O)O)CC[C@H]21 | inactive
CN(C)c1ncnc2c1ncn2C1OC(CO)C(O)C1O (stereo not given) | inactive
O=C(NC[C@@H]1[C@H](c2ccccc2)[C@@H](CO)N1Cc1cccnc1)c1ccccn1 | inactive
COC(=O)C[C@@H]1CC[C@@H]2[C@@H](COc3ccc(NC(=O)c4cscn4)cc3C(=O)N2C)O1 | inactive
CC(C)NC(=O)N1[C@H](CO)[C@@H](c2ccccc2)[C@@H]1CNC(=O)CN(C)C | inactive
CCNC(=O)C[C@H]1CC[C@H]2[C@@H](COc3ccc(NS(C)(=O)=O)cc3C(=O)N2C)O1 | inactive
O=C(C1CCOCC1)N1[C@H](CO)[C@H]2c3ccccc3NC[C@H]21 | inactive
CNC(=O)C[C@@H]1CC[C@@H]2[C@H](COc3ccc(NC(=O)Nc4ccc(Cl)cc4)cc3C(=O)N2C)O1 | inactive
C[C@@H]1CN([C@@H](C)CO)C(=O)c2cc(NC(=O)NC3CCCCC3)ccc2O[C@@H]1CN(C)C(=O)Nc1ccc2c(c1)OCO2 | inactive
C/C(=N\Nc1cc(N2CCCCC2)nc(C)n1)c1ccc(Br)cc1 | inactive
C/C=C/c1ccc([C@H]2[C@@H](CO)N(Cc3ccccn3)[C@H]2CNC(C)=O)cc1 | inactive
CC(C)(C)c1ccc(S(=O)(=O)NCCc2ccncc2)cc1 | inactive
O=C(Cc1cccnc1)N1[C@@H](CO)[C@@H]2c3ccccc3NC[C@@H]21 | inactive
CCN(C[C@H]1[C@H](c2ccccc2)[C@H](CO)N1C(=O)COC)S(C)(=O)=O | inactive
CCC(=O)N1[C@@H](CO)[C@@H](c2ccccc2)[C@@H]1CN(C(C)C)S(C)(=O)=O | inactive
CCN(C[C@@H]1[C@@H](c2ccc(C3=CCCCC3)cc2)[C@@H](CO)N1CC1CC1)C(C)=O | inactive
COc1ccccc1C(=O)N1C[C@@H]2[C@H](c3ccccc31)[C@H](CO)N2CC1CCCC1 | inactive
C[C@@H]1CN([C@H](C)CO)S(=O)(=O)c2ccc(C3=CCCC3)cc2O[C@@H]1CN(C)C(=O)c1cnccn1 | inactive
COCC(=O)N(C[C@@H]1[C@@H](c2ccccc2)[C@@H](CO)N1C(=O)NC(C)C)C(C)C | inactive
